In PubChem BioAssay (NCI):
Compounds without any hit were thinned out: in the full panel of roughly 79,000, 15% have a hit. The source made the active and inactive calls. No stated cut-off is given here; in the data, active means growth inhibition above about 70%; inactive means the rest.

Key:
[1] = NCI Yeast Anticancer Drug Screen. Data for the rad50 strain (AID 155);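 further: 0% = growth of vehicle-only cultures of the same strain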; details: S. cerevisiae rad50 strain growth inhibition, hits give high values
Procedure, shortened: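 Vehicle-treated cultures provide the reference for the growth inhibition reported for compound-exposed, repair-deficient yeast.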

[2] = NCI Yeast Anticancer Drug Screen. Data for the mec2-1 strain (AID 157); details: S. cerevisiae mec2-1 strain, hits give high values
Procedure, shortened: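 Yeast mec2-1 mutant treated with compound. Readout: growth inhibition vs vehicle controls.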

[3] = NCI Yeast Anticancer Drug Screen. Data for the sgs1 mgt1 strain (AID 161);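 further: 0% = growth of cultures given vehicle only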; details: S. cerevisiae sgs1 mgt1 strain, hits give high values
Procedure, shortened: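 Test agents were incubated with a DNA-repair-mutant yeast strain. Growth was then read and compared against vehicle-treated controls.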

[4] = NCI Yeast Anticancer Drug Screen. Data for the cln2 rad14 strain (AID 165);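 further: 0% = growth equal to vehicle treated cultures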; details: S. cerevisiae cln2 rad14 strain, hits give high values
Procedure, shortened: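 cln2 rad14 yeast strain; compound exposure; growth inhibition read vs vehicle controls.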

[5] = NCI Yeast Anticancer Drug Screen. Data for the bub3 strain (AID 167); details: S. cerevisiae bub3 mutant strain, hits give high values
Procedure, shortened: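 Mutant yeast screening strain plus compound; vehicle-treated cultures serve as the 0% inhibition reference.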

[6] = NCI Yeast Anticancer Drug Screen. Data for the mlh1 rad18 strain (AID 175); details: S. cerevisiae mlh1 rad18 strain growth inhibition, hits give high values
Procedure, shortened: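 Yeast w/ defined DNA-repair lesions; compound exposure; growth vs vehicle controls → % inhibition.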

[7] = at 5.0 µM (retest, dose inferred, filed as 0.5)
[8] = at 50.0 µM (retest, dose inferred, filed as 5.0)

Measured: growth inhibition

CCCCCCCCCCCCCCCc1ncc(C)[nH]1
inactive: [1]; [7] 69% | [1]; [8] 69% | [4]; [7] 28% | [6]; [7] 50%
active: [1]; at 50.0 µM 99.1% | [2]; [7] 72% | [2]; [8] 99% | [2]; at 50.0 µM 99.4% | [3]; [7] 91% | [3]; [8] 99% | [3]; at 50.0 µM 99.4% | [4]; [8] 98% | [4]; at 50.0 µM 97.4% | [5]; [7] 75% | [5]; [8] 99% | [5]; at 50.0 µM 99.5% | [6]; [8] 99% | [6]; at 50.0 µM 99%

COc1ccc(C(=O)c2cc(Cl)ccc2N)cc1
active: [1]; [8] 93% | [1]; at 50.0 µM 99% | [2]; [8] 87% | [2]; at 50.0 µM 98.2% | [3]; [8] 91% | [3]; at 50.0 µM 99.1% | [4]; [8] 71% | [4]; at 50.0 µM 92.1% | [5]; [8] 73% | [5]; at 50.0 µM 99.2% | [6]; [8] 95% | [6]; at 50.0 µM 94.2%
inactive: [1]; [7] 16% | [2]; [7] -1% | [3]; [7] 8% | [4]; [7] -8% | [5]; [7] 1% | [6]; [7] -1%

NC(=Nc1cc2ccccc2c2ccccc12)Nc1cc2ccccc2c2ccccc12
active: [1]; [7] 87% | [1]; [8] 97% | [1]; at 50.0 µM 85.8% | [2]; [7] 91% | [2]; [8] 99% | [2]; at 50.0 µM 77.2% | [3]; [7] 89% | [3]; [8] 99% | [3]; at 50.0 µM 95.3% | [4]; [8] 96% | [4]; at 50.0 µM 95% | [5]; [8] 97% | [5]; at 50.0 µM 97.7% | [6]; [7] 97% | [6]; [8] 97% | [6]; at 50.0 µM 97.5%
inactive: [4]; [7] 45% | [5]; [7] 35%

CCCCCCCCCCCCCCNCC(OCC)OCC
inactive: [1]; [7] 69% | [2]; [7] 62% | [4]; [7] 61%
active: [1]; [8] 98% | [1]; at 50.0 µM 90.7% | [2]; [8] 99% | [2]; at 50.0 µM 93.4% | [3]; [7] 83% | [3]; [8] 99% | [3]; at 50.0 µM 93.2% | [4]; [8] 98% | [4]; at 50.0 µM 90.5% | [5]; [7] 75% | [5]; [8] 99% | [5]; at 50.0 µM 91.5% | [6]; [7] 85% | [6]; [8] 98% | [6]; at 50.0 µM 91%

O=c1cccc(C2CCc3cc(O)ccc3C2)[nH]1 (stereo not given)
inactive: [1]; [7] -5% | [1]; [8] 3% | [1]; at 50.0 µM -2.85% | [2]; [7] 3% | [2]; [8] 1% | [2]; at 50.0 µM 3.35% | [3]; [7] -3% | [3]; [8] 4% | [3]; at 50.0 µM -5.05% | [4]; [7] 1% | [4]; [8] -18% | [4]; at 50.0 µM 22.6% | [5]; [7] -3% | [5]; [8] -11% | [5]; at 50.0 µM -11.3% | [6]; [7] -6% | [6]; [8] 5% | [6]; at 50.0 µM 13.2%

CCOc1ccc2nc(NC(=O)c3c/c(=N\NC(=O)C[N+](C)(C)C)c4ccc(O)cc4o3)sc2c1
inactive: [1]; [7] 57% | [1]; [8] 64% | [2]; [7] 28% | [2]; [8] 53% | [3]; [7] 33% | [3]; [8] 65% | [4]; [7] 13% | [4]; [8] 61% | [5]; [7] 62% | [5]; [8] 62% | [6]; [7] 41% | [6]; [8] 52%
active: [1]; at 50.0 µM 99.3% | [2]; at 50.0 µM 99.6% | [3]; at 50.0 µM 99.3% | [4]; at 50.0 µM 98.6% | [5]; at 50.0 µM 99.3% | [6]; at 50.0 µM 99.2%

O=C1C(C=NC(=S)c2ccccc2)=C(O)c2ccccc21
inactive: [1]; [7] 22% | [1]; at 50.0 µM -13.8% | [2]; [7] 23% | [2]; [8] 68% | [2]; at 50.0 µM -12.1% | [3]; [7] 33% | [3]; [8] 68% | [3]; at 50.0 µM 2.35% | [4]; [7] 20% | [4]; [8] 48% | [4]; at 50.0 µM 10.1% | [5]; [7] 31% | [5]; at 50.0 µM -4.7% | [6]; [7] 32% | [6]; at 50.0 µM 6.45%
active: [1]; [8] 72% | [5]; [8] 81% | [6]; [8] 87%

COC(=O)c1nc(Cl)nc(Cl)c1N
inactive: [1]; [7] 8% | [2]; [7] 14% | [3]; [7] 11% | [4]; [7] -3% | [5]; [7] 7% | [6]; [7] 11%
active: [1]; [8] 95% | [1]; at 50.0 µM 96.7% | [2]; [8] 95% | [2]; at 50.0 µM 97.3% | [3]; [8] 92% | [3]; at 50.0 µM 98.2% | [4]; [8] 92% | [4]; at 50.0 µM 96% | [5]; [8] 95% | [5]; at 50.0 µM 97.8% | [6]; [8] 96% | [6]; at 50.0 µM 98.2%

Cc1ccc(O)c(C(c2cc(C)ccc2O)c2cc([N+](=O)[O-])ccc2O)c1
inactive: [1]; [7] 23% | [2]; [7] 7% | [3]; [7] 17% | [3]; at 50.0 µM 40.5% | [4]; [7] 17% | [5]; [7] 5% | [6]; [7] 24%
active: [1]; [8] 97% | [1]; at 50.0 µM 90.9% | [2]; [8] 99% | [2]; at 50.0 µM 93.1% | [3]; [8] 99% | [4]; [8] 99% | [4]; at 50.0 µM 90.8% | [5]; [8] 99% | [5]; at 50.0 µM 91.8% | [6]; [8] 97% | [6]; at 50.0 µM 91.3%

CN1CCC(CCC(=O)OC(C)(C)C)(CN2c3ccccc3Sc3ccccc32)C1 (stereo not given)
inactive: [1]; [7] -4% | [2]; [7] -14% | [3]; [7] -12% | [4]; [7] -12% | [5]; [7] -2% | [6]; [7] 19%
active: [1]; [8] 98% | [1]; at 50.0 µM 99.5% | [2]; [8] 96% | [2]; at 50.0 µM 99.8% | [3]; [8] 96% | [3]; at 50.0 µM 99.7% | [4]; [8] 97% | [4]; at 50.0 µM 96.7% | [5]; [8] 78% | [5]; at 50.0 µM 96.5% | [6]; [8] 99% | [6]; at 50.0 µM 99.6%
